Yp Topo-I inh: blocks Yersinia pestis topoisomerase I activity | Y. pestis Topo-I cleavage product accumulation, plate reader | activity, % at 10 µM | 360,000 compounds, 0.064% hits | AID 504884; in the data active = activity above about 50%, passing the limit was not always enough
Mtb BioA inh: inhibitors of Mycobacterium tuberculosis BioA enzyme | purified M. tuberculosis BioA enzyme, plate reader | inhibition, % at 9.99 µM | 360,000 compounds, 0.096% hits | AID 602481; in the data active = inhibition above about 40%
Vc quorum ag-1: induces V. cholerae light production without autoinducers; activation, % at 18.7 µM; AID 588436; V. cholerae BH1578 lux reporter, luminescence, 6 h; 350,000 compounds, 0.16% hits; in the data active = activation mostly above about 9.7%, no sharp cut-off
TcdB GH inh: TcdB glycohydrolase inhibition; P18177; TcdB glycohydrolase enzymatic assay, plate reader; inhibition, % at 9.99 µM; 350,000 compounds, 0.24% hits; AID 652162; in the data active = inhibition above about 10%
FadD28 FP inh: inhibitors of Mycobacterium tuberculosis FadD28 bisubstrate binding; FadD28 bisubstrate probe binding, fluorescence polarization; inhibition, % at 12.5 µM; 360,000 compounds, 0.22% hits; AID 588549; in the data active = inhibition above about 8.5%, passing the limit was not always enough
Vc quorum ag-2: induces V. cholerae light production without autoinducers | shares compounds with Vc quorum ag-1 | V. cholerae BH1578 lux reporter, luminescence, 6 h | activation, % at 50 µM | 620 tested, under 10 active; call rule not given here
HeLa 24h tox: kills HeLa cells within 24 hours; activity change, negative = cytotoxicity, % at 35 µM; 25 tested, under 10 active; HeLa viability, CellTiter-Glo ATP luminescence; shares compounds with Vc quorum ag-1;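 active = signal drop with fitted half-maximal concentration at or below twice the highest valid dose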
Numbers stand for hits. This is a sample that favours compounds with a hit; in the whole collection about 0.61% have one here.

What do the screens show for `CC(C)(C)Cc1nc(-c2ccccn2)no1`?
Yp Topo-I inh: inactive; Mtb BioA inh: inactive; Vc quorum ag-1: inactive; FadD28 FP inh: inactive; Vc quorum ag-2: inactive

What do the screens show for `OCCn1c(SC2CCCCC2)nc2ccccc21`?
Yp Topo-I inh: inactive; Mtb BioA inh: inactive; Vc quorum ag-1: 16.7; FadD28 FP inh: inactive; Vc quorum ag-2: inactive

Results for CCCNC(=O)C[C@@H]1C[C@@H]2c3cc(NS(=O)(=O)c4ccccc4)ccc3O[C@@H]2[C@H](CO)O1 ?
Mtb BioA inh: inactive

What do the screens show for `Brc1ccc(C2=Nn3c(nnc3-c3n[nH]c4c3CCC4)SC2)cc1`?
Yp Topo-I inh: inactive; Mtb BioA inh: inactive; Vc quorum ag-1: 25.0; FadD28 FP inh: inactive; Vc quorum ag-2: inactive

Results for CCOC(=O)c1c(C)[nH]c(C(=O)COC(=O)C2(C)CC2(Cl)Cl)c1C (stereo not given) ?
Yp Topo-I inh: inactive; Mtb BioA inh: inactive; Vc quorum ag-1: inactive; FadD28 FP inh: inactive; Vc quorum ag-2: inactive

What do the screens show for `Cc1ccc(S(=O)(=O)/N=C2/NC(=O)/C(=C/c3ccc(Br)o3)S2)cc1`?
Yp Topo-I inh: inactive; Vc quorum ag-1: inactive; FadD28 FP inh: inactive

What do the screens show for `COc1ccc(-c2cc(CCCC(=O)NCCc3cc(OC)ccc3OC)no2)cc1`?
Yp Topo-I inh: inactive; Mtb BioA inh: inactive; Vc quorum ag-1: inactive; FadD28 FP inh: inactive; Vc quorum ag-2: inactive

How did COc1cc2c(cc1O)C=[N+](Cc1cc3c(cc1Br)OCO3)CC2 do in these assays?
Mtb BioA inh: inactive; TcdB GH inh: inactive

Results for CN(C)C(=O)c1cccc(-c2ccc([C@H]3[C@@H](CO)N4C(=O)CN(C(=O)Cc5ccccc5)C[C@@H]34)cc2)c1 ?
TcdB GH inh: inactive

How did Cc1c(C(=O)c2ccc(F)cc2F)c2ccccn2c1CCc1ccccn1 do in these assays?
Yp Topo-I inh: inactive; Vc quorum ag-1: inactive; TcdB GH inh: inactive; FadD28 FP inh: inactive; Vc quorum ag-2: inactive

Results for CC(=O)Nc1ccc2c(c1)C(=O)N(C)[C@@H]1CC[C@@H](CC(=O)N3CCc4ccccc4C3)O[C@H]1CO2 ?
Mtb BioA inh: inactive

What do the screens show for `O=C(O)c1cc2cc(S(=O)(=O)O)ccc2cc1O`?
Yp Topo-I inh: inactive; TcdB GH inh: inactive; FadD28 FP inh: inactive

What do the screens show for `Nc1c(C(=O)Nc2nccs2)sc2nc(-c3cccs3)cc(C(F)(F)F)c12`?
Yp Topo-I inh: inactive; Vc quorum ag-1: inactive; FadD28 FP inh: inactive

Results for O=C(O)C1Nc2c(Cl)cc(Cl)cc2C2C=CCC12 (stereo not given) ?
Yp Topo-I inh: inactive; Mtb BioA inh: inactive; Vc quorum ag-1: inactive; FadD28 FP inh: 14

Results for COc1ccccc1C1NC(=O)NC(C)=C1C(=O)OC1CCCCC1 (stereo not given) ?
Yp Topo-I inh: inactive; Mtb BioA inh: inactive; TcdB GH inh: 11; FadD28 FP inh: inactive

Results for CC(C)CCn1c(=O)[nH]c2ccccc21 ?
Yp Topo-I inh: inactive; Mtb BioA inh: inactive; Vc quorum ag-1: inactive; TcdB GH inh: inactive; FadD28 FP inh: inactive

How did CN1c2ccc(-c3cccc(F)c3)cc2[C@@H]2[C@@H](CCN2C(=O)C2CC2)[C@H]1CO do in these assays?
Mtb BioA inh: inactive; TcdB GH inh: inactive

What do the screens show for `CCCn1nnnc1NCc1ccc(N2CCCC2)cc1`?
Yp Topo-I inh: inactive; Mtb BioA inh: inactive; Vc quorum ag-1: active; FadD28 FP inh: inactive; HeLa 24h tox: inactive

Results for COc1ccc(Cn2c(O)c(/C=N/NC(=O)c3ccccc3O)c(=O)[nH]c2=O)cc1 ?
Yp Topo-I inh: inactive; Vc quorum ag-1: inactive; TcdB GH inh: inactive; FadD28 FP inh: 17

How did CCOC(=O)c1c(-c2ccccc2)csc1NC(=O)c1nn(CC)cc1Br do in these assays?
Yp Topo-I inh: inactive; Vc quorum ag-1: inactive; TcdB GH inh: inactive; FadD28 FP inh: inactive; Vc quorum ag-2: inactive

Results for CC(=O)NC(Cc1ccccc1)C(=O)Oc1ccc2ccccc2c1 (stereo not given) ?
Yp Topo-I inh: inactive; Mtb BioA inh: inactive; Vc quorum ag-1: inactive; TcdB GH inh: 10.2; FadD28 FP inh: inactive

What do the screens show for `O=C(O)c1cn[nH]c1-n1cnnn1`?
Yp Topo-I inh: inactive; Mtb BioA inh: inactive; Vc quorum ag-1: inactive; FadD28 FP inh: inactive; Vc quorum ag-2: inactive

Source: PubChem (Broad Institute)
